From PubChem BioAssay (NCI)
This is part of a sample that, as a whole, favours compounds with a hit. Of some 83,000 tested, about 20% had one in any assay.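 Method: cells in 96-well plates; compound added at one concentration; 48 h incubation; percent growth measured; values under 10 scored active.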 A number with no mark means an inactive call. Calls of active or inactive are those of the source.

system: NCI-H322M lung; experiment: NCI-60 one-dose screen, 48 h (100 = growth as untreated, 0 = no growth, -100 = all killed); conditions: 10 µM unless noted

Question: Which growth does the source give for COc1cc(C=O)ccc1OC(=O)c1cc(-c2ccc(C)cc2)n(-c2ccc(S(C)(=O)=O)cc2)n1 here?
Answer: 101%

Question: With N#CC1=C(c2cccs2)Nc2c(c(-c3ccccc3)nn2-c2ccccc2)C12C(=O)Nc1ccccc12 (stereo not drawn) as the compound, how does the growth read?
Answer: 80.1%

Question: How did the growth turn out when COc1ccc(/C=C/c2nc3ccccc3c(=O)n2CC(=O)Nc2ccccc2)cc1 was run?
Answer: 46.8%

Question: How did the growth turn out when COc1ccc2c(c1)C(=O)N(C)C2C1c2c(cc3c(c2OC)OCO3)CCN1C (stereo not drawn) was run?
Answer: 75.9%

Question: How did the growth turn out when Cc1ccc(C(C(=O)NC2CCCCC2)N(Cc2ccccc2Cl)C(=O)c2ccc(CN3CCOCC3)o2)o1 (stereo not drawn) was run?
Answer: 105%

Question: Which growth does the source give for O=C(NNC(=S)NCCc1ccccc1)c1ccc(OCc2nc3ccc(Cl)cc3[nH]2)cc1 here?
Answer: 88.8%

Question: COc1ccc2c(c1)N=c1c-2cc2c(O)[nH]c(=S)n2c1=O was tested. Which growth did it give?
Answer: 78.1%

Question: Which growth does the source give for Cc1ccc(C2CC(c3ccc(NC(=O)Nc4ccccc4)cc3)=NN2c2ccc(S(C)(=O)=O)cc2)cc1 (stereo not drawn) here?
Answer: 6.06% (active)

Question: COc1ccc(C(=O)NNC(=O)CSc2nc3sc4c(c3c(=O)n2-c2ccc(Cl)cc2)CCCC4)cc1 was tested. Which growth did it give?
Answer: 73.5%

Question: With N#Cc1c(-c2ccc(F)cc2)nc(SCc2ccc(F)cc2)nc1N1CCNCC1 as the compound, how does the growth read?
Answer: 36.1%

Question: With Cc1ccc(C2CC(c3ccc(NC(=O)Nc4ccccc4)cc3)=NN2c2ccc(S(N)(=O)=O)cc2)cc1 (stereo not drawn) as the compound, how does the growth read?
Answer: -96.5% (active)

Question: O=c1[nH]c2ccccc2cc1CSc1ccccc1Nc1nccc(-c2ccc3c(c2)OCO3)n1 was tested. Which growth did it give?
Answer: 87.7%

Question: COc1ccc2c(c1)C(Sc1ccc(F)cc1)c1c(nc(N)c(C#N)c1N)O2 (stereo not drawn) was tested. Which growth did it give?
Answer: 94.4%

Question: For O=C1c2cccc3c(N4CCN(Cc5ccccc5)CC4)ccc(c23)C(=O)N1c1cccc(-c2nn(-c3ccccc3)cc2-c2nc3ccccc3s2)c1, which growth is on record?
Answer: 101%

Question: CCc1ccccc1NC(=O)N/C(N)=N/c1nc2ccccc2s1 was tested. Which growth did it give?
Answer: 28.3%

Question: How did the growth turn out when O=C(N/N=C/c1ccoc1)c1[nH]c2ccc(Br)cc2c1-c1ccccc1 was run?
Answer: -86.4% (active)

Question: COC(=O)c1c(C(=O)OC)c2ccc3c4ccccc4ccc3n2c1C(=O)C(C)Br (stereo not drawn) was tested. Which growth did it give?
Answer: 83.4%

Question: How did the growth turn out when COc1cc(CNC(=O)C[C@H](C)CCC=C(C)C)ccc1OCc1cn(-c2ccc(Cl)cc2Cl)nn1 was run?
Answer: 95.2%

Question: How did the growth turn out when O=CNc1cccc(-n2cnc3cc(-c4ccc(O)cc4)ccc32)c1 was run?
Answer: 68.1%

Question: O=C(N/N=C/c1occc1Br)c1[nH]c2ccc(Br)cc2c1-c1ccccc1 was tested. Which growth did it give?
Answer: -81.2% (active)

Question: With Cc1[nH]nc2ccc3nc(-c4cnn(CCO)c4)c4c(c3c12)CCCC4 as the compound, how does the growth read?
Answer: 53.8%

Question: How did the growth turn out when Cc1cc(N=C(N)c2ccccc2)ccc1OCCCCCCCCn1ccnc1 was run?
Answer: 18.7%

Question: How did the growth turn out when Cc1ccc(C(=O)Nc2cc(-n3ccnc3)cc(C(F)(F)F)c2)cc1-n1cc(-c2cnc3cccnn23)nn1 was run?
Answer: 113%

Question: Which growth does the source give for Cc1cc(Cl)ccc1NC(=O)Nc1ccc(-c2ccc3c(c2)NC(=O)/C3=C\c2ccc[nH]2)cc1 here?
Answer: 98.6%

Question: Which growth does the source give for COc1ccc(NC(=O)NN2C(=O)c3ccccc3N(C)C2c2ccc(OC)cc2)cc1 (stereo not drawn) here?
Answer: 95.8%

Question: Which growth does the source give for COc1ccc(-c2nc3ccc(-c4nnc(SCC(=O)Nc5ccc(/C(C)=N\O)cc5)o4)cc3[nH]2)cc1 here?
Answer: 46.5%

Question: How did the growth turn out when Cc1ccc2c(c1)nc(-c1ccccc1)n2CC(=O)N=Nc1c(O)[nH]c2ccc(Cl)cc12 was run?
Answer: -53.8% (active)

Question: How did the growth turn out when COc1ccc2c(c1)c(-c1cc(N)n3nc(-c4c[nH]c5ccccc45)cc3n1)cn2C was run?
Answer: -53.5% (active)

Question: How did the growth turn out when COc1cccc(C(N)=Nc2ccc(OCCCCCCCCn3cncn3)cc2)c1 was run?
Answer: 58.1%

Question: COc1ccccc1/C=C/c1cccc(NC(=S)NCCCCN(C)C)c1 was tested. Which growth did it give?
Answer: -87.4% (active)

Question: Cc1cccc(C)c1Nc1nnc(-c2c[nH]c3ccccc23)o1 was tested. Which growth did it give?
Answer: 98%

Question: How did the growth turn out when CCOc1ccccc1NC(=O)N/C(N)=N/c1nc2ccccc2s1 was run?
Answer: 35.9%

Question: With N#Cc1ccc(C(=O)NNC(=O)CSc2nc3sc4c(c3c(=O)n2-c2ccc(Cl)cc2)CCCC4)cc1 as the compound, how does the growth read?
Answer: 51.7%

Question: For S=C(Nc1ccc(OCc2nc3ccc(Cl)cc3[nH]2)cc1)NC1CCCCC1, which growth is on record?
Answer: 9.78% (active)

Question: COC(=O)c1c(C(=O)OC)c2c3ccccc3c3ccccc3n2c1C(=O)C(C)(C)C was tested. Which growth did it give?
Answer: 105%

Question: COc1cc(NC(=O)CSc2nnc(-c3ccc(-c4nc5ccc(Cl)cc5[nH]4)cc3)o2)cc(OC)c1OC was tested. Which growth did it give?
Answer: 95.2%

Question: Which growth does the source give for O=C1/C(=C/c2cnc(-c3ccccc3)s2)SC(=S)N1Cc1ccc2c(c1)OCO2 here?
Answer: 92.2%

Question: With CC(=O)c1c2c(c3ccc4c5ccccc5ccc4n13)C(=O)c1ccccc1C2=O as the compound, how does the growth read?
Answer: 92.9%
